Holding throughout (experiment): DAPPL (digital affinity profiling via proximity ligation, sequencing); 10 mM Tris-HCl pH 7.5, 50 mM NaCl, 1 mM DTT, 4% glycerol, room temperature, 30 min; GST-TFs on glutathione beads, 16-mer random dsDNA library, 0.1% formaldehyde crosslink after washing; high values mean tight binding
One test deals with T1, FEV (Homo sapiens, UniProt Q99581 1-238).
T1 sequence: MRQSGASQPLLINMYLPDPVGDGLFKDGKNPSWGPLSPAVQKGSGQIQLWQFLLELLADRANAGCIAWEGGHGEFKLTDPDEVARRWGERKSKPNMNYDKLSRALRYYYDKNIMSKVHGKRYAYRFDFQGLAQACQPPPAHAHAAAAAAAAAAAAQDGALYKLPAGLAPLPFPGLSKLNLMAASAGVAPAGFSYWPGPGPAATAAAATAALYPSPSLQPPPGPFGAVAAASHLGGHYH
As to conditions: protein: recombinant; tags: N-terminal GST; dsDNA, one strand shown. In outline: (§1)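 Binding signal is defined as a hexamer's read frequency for one factor over its frequency for the tag-only sample. To obtain reads, GST-fused human transcription factors were expressed in yeast, captured on glutathione beads, barcoded with DNA and pooled with that sample. Pools met 200 nmole of a 16-mer random double-stranded DNA library in Tris/NaCl/DTT/glycerol buffer for 30 min at room temperature before washing, 0.1% formaldehyde crosslinking, proximity ligation (BsaI/T4 ligase, 1 h, 37 °C), PCR and Illumina NextSeq500 sequencing.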

The target of another test is ETV5 (Homo sapiens, UniProt P41161 1-510). The following applies: protein: recombinant; tags: N-terminal GST; dsDNA, one strand shown. In outline: as §1
ETV5, sequence (P41161 whole entry): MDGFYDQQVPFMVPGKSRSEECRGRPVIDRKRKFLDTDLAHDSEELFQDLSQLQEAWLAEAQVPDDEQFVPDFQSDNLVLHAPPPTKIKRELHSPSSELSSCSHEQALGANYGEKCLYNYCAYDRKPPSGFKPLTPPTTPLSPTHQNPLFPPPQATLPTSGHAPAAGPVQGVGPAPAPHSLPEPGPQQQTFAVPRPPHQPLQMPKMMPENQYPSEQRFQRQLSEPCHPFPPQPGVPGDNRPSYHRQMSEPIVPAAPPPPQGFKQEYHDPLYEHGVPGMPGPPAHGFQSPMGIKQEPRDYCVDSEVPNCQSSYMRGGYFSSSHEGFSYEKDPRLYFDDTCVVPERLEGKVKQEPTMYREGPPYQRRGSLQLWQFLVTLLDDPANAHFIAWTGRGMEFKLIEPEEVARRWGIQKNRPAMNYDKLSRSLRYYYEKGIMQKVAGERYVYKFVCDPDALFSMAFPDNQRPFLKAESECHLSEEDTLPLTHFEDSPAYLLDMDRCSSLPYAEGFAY
A further test deals with HSF1 (Homo sapiens, UniProt Q00613 1-529). The following applies: protein: recombinant; tags: N-terminal GST; chain copies: 3; dsDNA, one strand shown. Summed up: as §1
HSF1, sequence (Q00613 whole entry): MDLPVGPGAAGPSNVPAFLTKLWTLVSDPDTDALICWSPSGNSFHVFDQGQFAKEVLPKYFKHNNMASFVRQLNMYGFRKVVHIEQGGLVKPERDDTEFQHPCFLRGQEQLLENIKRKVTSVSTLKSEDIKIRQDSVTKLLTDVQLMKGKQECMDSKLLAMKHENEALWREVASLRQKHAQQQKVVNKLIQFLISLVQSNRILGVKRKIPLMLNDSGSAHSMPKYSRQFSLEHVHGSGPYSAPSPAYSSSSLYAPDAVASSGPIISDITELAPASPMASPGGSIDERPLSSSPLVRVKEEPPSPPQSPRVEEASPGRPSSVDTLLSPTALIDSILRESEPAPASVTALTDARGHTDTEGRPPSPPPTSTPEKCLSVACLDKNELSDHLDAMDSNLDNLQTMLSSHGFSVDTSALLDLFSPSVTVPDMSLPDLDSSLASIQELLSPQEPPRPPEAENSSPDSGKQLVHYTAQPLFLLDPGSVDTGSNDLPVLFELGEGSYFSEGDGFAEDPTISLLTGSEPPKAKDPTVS
A further test concerns the target T2, SPIC (Homo sapiens, UniProt Q8N5J4 1-248).
T2 sequence: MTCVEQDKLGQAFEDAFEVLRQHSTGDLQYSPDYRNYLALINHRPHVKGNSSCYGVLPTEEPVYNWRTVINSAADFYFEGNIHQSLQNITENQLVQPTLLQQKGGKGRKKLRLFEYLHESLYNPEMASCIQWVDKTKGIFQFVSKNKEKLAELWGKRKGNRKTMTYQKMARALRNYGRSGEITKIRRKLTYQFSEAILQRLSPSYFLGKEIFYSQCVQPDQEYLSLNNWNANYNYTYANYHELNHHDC
As to conditions: protein: recombinant; tags: N-terminal GST; dsDNA, one strand shown. In outline: as §1

The next test concerns the target ELF4 (Homo sapiens, UniProt Q99607 1-663). The following applies: protein: recombinant; tags: N-terminal GST; dsDNA, one strand shown. In outline: as §1
The target of another test is T3, ELK4 (Homo sapiens, UniProt P28324-2 1-405).
T3 sequence: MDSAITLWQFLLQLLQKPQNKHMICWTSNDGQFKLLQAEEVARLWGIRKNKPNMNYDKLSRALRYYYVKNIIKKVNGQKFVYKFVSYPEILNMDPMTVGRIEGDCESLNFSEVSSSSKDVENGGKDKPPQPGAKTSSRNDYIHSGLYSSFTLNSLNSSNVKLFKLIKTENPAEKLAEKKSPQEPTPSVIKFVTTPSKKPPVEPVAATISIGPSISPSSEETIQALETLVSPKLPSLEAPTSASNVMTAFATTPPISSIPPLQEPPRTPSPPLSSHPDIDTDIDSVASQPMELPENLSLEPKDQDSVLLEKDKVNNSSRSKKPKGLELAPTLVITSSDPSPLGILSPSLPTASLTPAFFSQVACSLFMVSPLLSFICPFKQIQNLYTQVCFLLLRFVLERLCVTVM
As to conditions: protein: recombinant; tags: N-terminal GST; dsDNA, one strand shown. In outline: as §1

The target of another test is T4, ETV2 (Homo sapiens, UniProt O00321 1-342).
T4 sequence: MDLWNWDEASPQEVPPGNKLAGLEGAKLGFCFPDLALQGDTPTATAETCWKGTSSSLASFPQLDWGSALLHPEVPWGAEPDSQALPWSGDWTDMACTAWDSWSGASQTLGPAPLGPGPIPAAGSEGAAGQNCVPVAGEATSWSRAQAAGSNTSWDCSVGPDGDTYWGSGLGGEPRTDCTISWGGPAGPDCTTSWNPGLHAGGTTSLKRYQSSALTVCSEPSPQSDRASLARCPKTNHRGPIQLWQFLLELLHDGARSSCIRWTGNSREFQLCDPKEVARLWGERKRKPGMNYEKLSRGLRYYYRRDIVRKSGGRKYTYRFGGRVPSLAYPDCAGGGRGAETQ
The following applies: protein: recombinant; tags: N-terminal GST; dsDNA, one strand shown. In outline:
as §1

Another test has as its target T5, ELF3 (Homo sapiens, UniProt P78545 1-371).
T5 sequence: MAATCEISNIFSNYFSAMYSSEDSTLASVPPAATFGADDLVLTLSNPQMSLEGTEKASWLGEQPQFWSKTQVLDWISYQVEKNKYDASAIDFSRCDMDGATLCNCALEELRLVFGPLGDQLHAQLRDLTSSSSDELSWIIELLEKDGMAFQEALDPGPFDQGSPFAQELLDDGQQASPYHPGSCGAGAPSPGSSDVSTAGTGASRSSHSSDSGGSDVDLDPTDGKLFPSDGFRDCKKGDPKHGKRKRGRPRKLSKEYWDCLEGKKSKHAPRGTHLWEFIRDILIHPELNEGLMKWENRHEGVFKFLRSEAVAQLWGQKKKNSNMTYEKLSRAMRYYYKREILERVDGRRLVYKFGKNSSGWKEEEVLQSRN
The following applies: protein: recombinant; tags: N-terminal GST; dsDNA, one strand shown. Summed up: as §1

A further test deals with CRX (Homo sapiens, UniProt O43186 1-299). The following applies: protein: recombinant; tags: N-terminal GST; dsDNA, one strand shown. In outline:
as §1

The target of another test is ETV1 (Homo sapiens, UniProt P50549 1-477). The following applies: protein: recombinant; tags: N-terminal GST; dsDNA, one strand shown. Summed up: as §1
ETV1, sequence (P50549 whole entry): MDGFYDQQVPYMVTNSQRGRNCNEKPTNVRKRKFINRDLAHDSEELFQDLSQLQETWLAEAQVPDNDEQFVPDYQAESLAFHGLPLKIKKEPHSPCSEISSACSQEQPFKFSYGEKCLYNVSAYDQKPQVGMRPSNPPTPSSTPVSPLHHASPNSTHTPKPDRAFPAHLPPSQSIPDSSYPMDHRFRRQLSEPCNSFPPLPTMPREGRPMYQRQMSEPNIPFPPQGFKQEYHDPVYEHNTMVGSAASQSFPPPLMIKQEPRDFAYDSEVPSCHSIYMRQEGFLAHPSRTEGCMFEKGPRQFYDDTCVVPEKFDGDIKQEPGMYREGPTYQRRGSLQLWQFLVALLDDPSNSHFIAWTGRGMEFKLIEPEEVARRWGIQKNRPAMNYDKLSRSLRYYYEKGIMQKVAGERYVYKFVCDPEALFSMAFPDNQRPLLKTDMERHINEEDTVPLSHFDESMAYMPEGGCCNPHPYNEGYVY
A further test concerns the target T6, ERF (Homo sapiens, UniProt P50548 1-548).
T6 sequence: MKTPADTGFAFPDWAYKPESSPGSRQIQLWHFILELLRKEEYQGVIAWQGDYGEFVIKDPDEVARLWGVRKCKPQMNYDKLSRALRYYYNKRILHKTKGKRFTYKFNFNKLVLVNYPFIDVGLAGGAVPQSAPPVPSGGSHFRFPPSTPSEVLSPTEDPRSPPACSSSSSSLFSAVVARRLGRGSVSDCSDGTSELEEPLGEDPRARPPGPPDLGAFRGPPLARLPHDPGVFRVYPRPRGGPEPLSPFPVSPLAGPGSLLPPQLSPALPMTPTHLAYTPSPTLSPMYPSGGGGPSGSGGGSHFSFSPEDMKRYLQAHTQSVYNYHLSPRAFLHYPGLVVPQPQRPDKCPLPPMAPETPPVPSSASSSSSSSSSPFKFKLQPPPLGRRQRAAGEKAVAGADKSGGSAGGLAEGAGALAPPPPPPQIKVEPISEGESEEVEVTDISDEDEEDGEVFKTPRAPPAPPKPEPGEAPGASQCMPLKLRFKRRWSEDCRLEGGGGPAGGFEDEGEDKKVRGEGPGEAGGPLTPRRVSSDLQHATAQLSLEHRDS
As to conditions: protein: recombinant; tags: N-terminal GST; dsDNA, one strand shown. Summed up: as §1

A further test deals with T7, ETV3L (Homo sapiens, UniProt Q6ZN32 1-361).
T7 sequence: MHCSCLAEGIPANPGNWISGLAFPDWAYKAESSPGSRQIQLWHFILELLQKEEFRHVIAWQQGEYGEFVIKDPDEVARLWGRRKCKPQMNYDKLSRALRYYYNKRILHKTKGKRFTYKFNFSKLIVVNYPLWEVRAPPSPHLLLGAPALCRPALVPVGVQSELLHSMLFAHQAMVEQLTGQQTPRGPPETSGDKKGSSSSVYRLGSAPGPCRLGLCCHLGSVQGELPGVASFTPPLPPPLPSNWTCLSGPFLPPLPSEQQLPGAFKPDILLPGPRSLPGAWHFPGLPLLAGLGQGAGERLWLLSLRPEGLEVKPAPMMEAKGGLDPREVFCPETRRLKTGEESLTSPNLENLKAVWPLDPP
As to conditions: protein: recombinant; tags: N-terminal GST; dsDNA, one strand shown. In outline: as §1

In a further test the target is T8, ETS2 (Homo sapiens, UniProt P15036 1-469).
T8 sequence: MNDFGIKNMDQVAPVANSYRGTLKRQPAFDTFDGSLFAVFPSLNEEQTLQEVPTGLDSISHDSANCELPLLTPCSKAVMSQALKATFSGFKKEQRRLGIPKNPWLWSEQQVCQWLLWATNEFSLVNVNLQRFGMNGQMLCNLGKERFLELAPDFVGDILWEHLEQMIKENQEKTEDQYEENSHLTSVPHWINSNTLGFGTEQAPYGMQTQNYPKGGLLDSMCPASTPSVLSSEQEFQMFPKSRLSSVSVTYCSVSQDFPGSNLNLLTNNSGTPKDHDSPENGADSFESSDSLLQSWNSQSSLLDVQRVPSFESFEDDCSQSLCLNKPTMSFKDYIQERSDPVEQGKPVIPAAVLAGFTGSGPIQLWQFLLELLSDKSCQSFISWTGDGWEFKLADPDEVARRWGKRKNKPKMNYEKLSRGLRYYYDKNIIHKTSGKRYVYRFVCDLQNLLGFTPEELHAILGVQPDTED
As to conditions: protein: recombinant; tags: N-terminal GST; dsDNA, one strand shown. In outline:
as §1

For another test, the target named is T9, SPDEF (Homo sapiens, UniProt O95238 1-335).
T9 sequence: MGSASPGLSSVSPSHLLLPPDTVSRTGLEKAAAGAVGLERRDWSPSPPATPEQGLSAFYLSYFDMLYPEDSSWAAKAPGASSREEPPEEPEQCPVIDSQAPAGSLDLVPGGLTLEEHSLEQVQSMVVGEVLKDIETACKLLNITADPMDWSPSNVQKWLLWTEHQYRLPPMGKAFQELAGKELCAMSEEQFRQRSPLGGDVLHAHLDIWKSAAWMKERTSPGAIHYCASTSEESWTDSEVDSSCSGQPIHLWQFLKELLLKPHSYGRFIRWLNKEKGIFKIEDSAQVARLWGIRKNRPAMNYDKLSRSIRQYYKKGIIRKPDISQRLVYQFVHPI
As to conditions: protein: recombinant; tags: N-terminal GST; dsDNA, one strand shown. Summed up: as §1

The target of another test is T10, ETV7 (Homo sapiens, UniProt Q9Y603 1-341).
T10 sequence: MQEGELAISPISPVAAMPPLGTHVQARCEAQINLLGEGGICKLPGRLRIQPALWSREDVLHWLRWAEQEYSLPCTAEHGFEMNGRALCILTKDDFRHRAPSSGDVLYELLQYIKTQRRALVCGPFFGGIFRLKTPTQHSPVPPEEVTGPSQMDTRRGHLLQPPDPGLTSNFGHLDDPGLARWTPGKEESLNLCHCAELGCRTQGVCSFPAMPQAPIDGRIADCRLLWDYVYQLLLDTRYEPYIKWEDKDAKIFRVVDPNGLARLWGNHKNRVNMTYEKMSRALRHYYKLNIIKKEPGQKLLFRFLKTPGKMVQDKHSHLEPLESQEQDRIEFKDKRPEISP
As to conditions: protein: recombinant; tags: N-terminal GST; dsDNA, one strand shown. Summed up:
as §1

The target of another test is T11, ELF5 (Homo sapiens, UniProt Q9UKW6-2 1-255).
T11 sequence: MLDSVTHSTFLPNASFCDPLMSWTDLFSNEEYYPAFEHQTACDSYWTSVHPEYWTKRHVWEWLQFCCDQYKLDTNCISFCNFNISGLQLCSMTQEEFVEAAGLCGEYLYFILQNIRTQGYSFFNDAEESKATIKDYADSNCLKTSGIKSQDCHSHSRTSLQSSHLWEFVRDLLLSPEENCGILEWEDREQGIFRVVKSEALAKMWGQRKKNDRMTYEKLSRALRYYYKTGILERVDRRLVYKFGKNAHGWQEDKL
The following applies: protein: recombinant; tags: N-terminal GST; dsDNA, one strand shown. In outline:
as §1

For the next test, the target named is T12, ETV3 (Homo sapiens, UniProt P41162-2 1-143).
T12 sequence: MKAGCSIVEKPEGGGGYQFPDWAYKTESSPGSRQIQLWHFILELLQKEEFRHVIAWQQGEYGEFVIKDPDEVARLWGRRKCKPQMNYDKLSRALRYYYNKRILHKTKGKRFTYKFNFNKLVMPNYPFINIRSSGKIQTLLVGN
The following applies: protein: recombinant; tags: N-terminal GST; dsDNA, one strand shown. In outline: as §1

In the next test the target is ETV6 (Homo sapiens, UniProt P41212 1-452). The following applies: protein: recombinant; tags: N-terminal GST; dsDNA, one strand shown. Summed up: as §1
ETV6, sequence (P41212 whole entry): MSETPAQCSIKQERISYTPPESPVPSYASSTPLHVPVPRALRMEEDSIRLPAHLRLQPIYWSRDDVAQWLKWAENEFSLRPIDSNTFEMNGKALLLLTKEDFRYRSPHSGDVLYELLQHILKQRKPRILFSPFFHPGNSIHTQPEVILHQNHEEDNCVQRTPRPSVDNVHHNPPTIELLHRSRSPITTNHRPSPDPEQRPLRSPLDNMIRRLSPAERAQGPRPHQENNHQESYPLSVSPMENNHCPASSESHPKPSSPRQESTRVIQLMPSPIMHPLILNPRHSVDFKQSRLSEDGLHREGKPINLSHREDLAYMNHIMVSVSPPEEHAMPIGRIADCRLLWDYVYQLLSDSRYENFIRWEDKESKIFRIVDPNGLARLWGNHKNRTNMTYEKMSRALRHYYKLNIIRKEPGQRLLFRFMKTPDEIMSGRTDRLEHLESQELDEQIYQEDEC

CRX, sequence (O43186 whole entry): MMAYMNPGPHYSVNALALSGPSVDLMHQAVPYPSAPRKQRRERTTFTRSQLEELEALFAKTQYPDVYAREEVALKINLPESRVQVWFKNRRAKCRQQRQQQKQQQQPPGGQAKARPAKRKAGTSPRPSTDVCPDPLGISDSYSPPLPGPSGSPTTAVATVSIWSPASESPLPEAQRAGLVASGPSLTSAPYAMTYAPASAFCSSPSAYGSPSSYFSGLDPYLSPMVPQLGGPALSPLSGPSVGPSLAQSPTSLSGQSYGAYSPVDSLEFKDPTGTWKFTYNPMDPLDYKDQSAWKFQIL
ELF4, sequence (Q99607 whole entry): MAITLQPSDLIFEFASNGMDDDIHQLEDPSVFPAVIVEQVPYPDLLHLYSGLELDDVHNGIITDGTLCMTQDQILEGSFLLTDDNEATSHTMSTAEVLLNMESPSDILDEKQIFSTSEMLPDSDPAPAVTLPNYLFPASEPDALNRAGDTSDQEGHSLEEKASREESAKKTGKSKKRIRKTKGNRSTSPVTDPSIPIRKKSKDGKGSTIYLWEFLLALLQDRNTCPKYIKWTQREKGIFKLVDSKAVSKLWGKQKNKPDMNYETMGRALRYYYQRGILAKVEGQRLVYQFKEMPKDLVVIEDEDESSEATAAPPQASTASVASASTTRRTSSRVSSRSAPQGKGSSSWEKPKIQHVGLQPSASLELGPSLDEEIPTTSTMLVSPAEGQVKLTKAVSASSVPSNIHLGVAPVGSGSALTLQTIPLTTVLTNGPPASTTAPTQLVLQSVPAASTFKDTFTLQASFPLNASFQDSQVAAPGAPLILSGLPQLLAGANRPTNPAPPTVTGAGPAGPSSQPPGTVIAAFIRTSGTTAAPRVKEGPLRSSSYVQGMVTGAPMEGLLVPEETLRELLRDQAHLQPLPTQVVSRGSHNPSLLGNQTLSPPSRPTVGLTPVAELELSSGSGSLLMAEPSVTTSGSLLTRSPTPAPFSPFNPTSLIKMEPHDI

With ATGAAT, the binding signal with FEV is 1.07 fold enrichment (6-mer frequency, TF over GST control); with ETV5 it was 1.1 fold enrichment (6-mer frequency, TF over GST control); in the test with HSF1 it was 1.19 fold enrichment (6-mer frequency, TF over GST control); in the test with SPIC, 1.31 fold enrichment (6-mer frequency, TF over GST control); with ELF4, 1.14 fold enrichment (6-mer frequency, TF over GST control); with ELK4, 1.13 fold enrichment (6-mer frequency, TF over GST control). Moreover, the binding signal with ETV2 is 1.04 fold enrichment (6-mer frequency, TF over GST control); with ELF3, 1.08 fold enrichment (6-mer frequency, TF over GST control); with CRX, 1.2 fold enrichment (6-mer frequency, TF over GST control); with ETV1, 1.16 fold enrichment (6-mer frequency, TF over GST control); in the test with ERF it was 1.16 fold enrichment (6-mer frequency, TF over GST control); with ETV3L, 1.14 fold enrichment (6-mer frequency, TF over GST control). The binding signal with ETS2 is 1.17 fold enrichment (6-mer frequency, TF over GST control); with SPDEF, 1.06 fold enrichment (6-mer frequency, TF over GST control); in the test with ETV7 it was 1.19 fold enrichment (6-mer frequency, TF over GST control); in the test with ELF5 it was 1.09 fold enrichment (6-mer frequency, TF over GST control); in the test with ETV3 it was 1.2 fold enrichment (6-mer frequency, TF over GST control); in the test with ETV6 it was 1.15 fold enrichment (6-mer frequency, TF over GST control).
